Results taken from PubChem BioAssay (Tox21).
Several values for one entry are separate records, joined by “and”; a condition that tells them apart may be missing. Identical values can stand only once. Records with an inconclusive call do not appear. Entries that show only a call come without a potency. Activity calls are given as the source filed them. The call rests on the fitted dose curve; in most records, active means well fitted cell-killing curve with a large enough effect in the repeat runs; inconclusive means weak or mixed curves, or effect the other way; inactive means flat fitted curve, though single readings scatter.

Assay: Nuclear factor erythroid 2-related factor 2/antioxidant responsive element (Nrf2/ARE) small molecule agonists: qHTS cell viability counter screen in human keratinocytes (AID 1919968); further: nearly all actives have a fitted effect of over 55% in size
Settings: KeratinoSens HaCaT ARE cells viability, CellTiter-Fluor, 24 h; series mostly up to 92.4 µM
From the text: U.S. Tox21 Program National Center for Advancing Translational Sciences [NCATS] Division of Preclinical Innovation [DPI] U.S. Environmental Protection Agency [EPA] National Institutes of Environmental Health Sciences [NIEHS] National Toxicology Program [NTP] U.S. Food and Drug Administration [FDA] Tox21 Assay Overview: Oxidative stress has been implicated in the pathogenesis of a variety of diseases ranging from cancer to neurodegeneration. The antioxidant response element (ARE) signaling pathway plays an important role in the amelioration of oxidative stress. The KeratinoSens (Givaudan, Switzerland) is an in vitro test method which quantifies luciferase induction as a measure of activation of Keap1-Nrf2-antioxidationt/electrophile response element (ARE) dependant pathway in HaCaT human keratinocytes stably transfected with a selectable plasmid. The KeratinoSens assay is a cell-based assay with a reporter cell line to detect potential skin sensitizers by their ability to induce the Nrf2/ARE-response. The activation of the report gene under culture conditions can be detected by ONE-Glo Luciferase Assay System (Promega, Madison, WI). This cell line has been used to screen the Tox21 10K compound library to identify agonists that induce oxidative stress. The cytotoxicity of the Tox21 compound library against the KS-ARE cell line was tested in parallel by measuring the cell viability using CellTiter- Fluor assay system (Promega, Madison, WI) in the same wells.
Tox21 Assay Protocol Summary: HaCaT derived cell line KeratinoSens were dispensed at 1,500 cells/5uL/well in 1536-well white wall/solid bottom plates using a Multidrop Combi (ThermoFisher Scientific, Waltham, MA) dispenser. After the assay plates were incubated at 37 C/5% CO2 for 5 h, 23 nL of compounds dissolved in DMSO, positive controls or DMSO only was transferred to the assay plate by a pintool workstation (Kalypsys, San Diego, CA). The plates were incubated at 37 C/5% CO2 for 23 h, followed by addition of 1uL/well of CellTiter-Fluor reagent into the assay plates using a Flying Reagent Dispenser (Aurora Discovery, San Diego, CA) for cell viability readout that measures cytotoxicity. After 1 h incubation at 37 C/5% CO2 the fluorescence intensity was measured using a ViewLux (PerkinElmer, Shelton, CT) plate reader.
Potency means the concentration at half of the fitted maximal effect.

Row | Structure (SMILES) | Potency
1 | CC1(C)OC(=O)NC1=O | inactive
2 | CCCCC(C=O)CC (stereo not given) | inactive
3 | CC(=O)OC(C)C | inactive
4 | C#C[C@]1(O)CC[C@H]2[C@@H]3CCc4cc(O)ccc4[C@H]3CC[C@@]21C | inactive
5 | CCCCCCC(=O)O | inactive
6 | Cc1ccc([N+](=O)[O-])cc1N | inactive
7 | CCCCCCCCCCCCOC(=O)c1cc(O)c(O)c(O)c1 | 30.5 µM (active) and 27.3 µM (active)
8 | Cc1ccccc1C=O | inactive
9 | Nc1ccc(Nc2ccccc2)cc1 | inactive
10 | C=CCc1ccc(O)c(OC)c1 | inactive
11 | CC(=O)c1ccccc1 | inactive
12 | O=C(Cl)c1c(Cl)c(Cl)c(C(=O)Cl)c(Cl)c1Cl | inactive
13 | c1ccc2c(c1)ccc1ccccc12 | inactive
14 | c1ccc(OCCOc2ccccc2)cc1 | inactive
15 | CC(C)[N+](C)(CCOC(=O)C1c2ccccc2Oc2ccccc21)C(C)C | inactive
16 | O=S(=O)(O)NC1CCCCC1 | inactive
17 | O=C(OCc1ccccc1)c1ccc(O)cc1 | inactive
18 | C=Cc1ccc(C)cc1 | inactive
19 | C=CCOC(=O)C(=C)C | inactive
20 | Cc1c(C(N)=O)cc([N+](=O)[O-])cc1[N+](=O)[O-] | inactive

Row | Structure (SMILES) | Potency
21 | CC(=O)C(=O)O | inactive
22 | NCCOCCO | inactive
23 | COc1ccccc1O | inactive
24 | Cn1c([N+](=O)[O-])cnc1COC(N)=O | inactive
25 | O=c1c(O)c(-c2ccc(O)cc2)oc2cc(O)cc(O)c12 | inactive
26 | C/C=C/c1ccc(OC)cc1 | inactive
27 | CCc1nc(N)nc(N)c1-c1ccc(Cl)cc1 | inactive
28 | COC(=O)CCCCC(=O)OC | inactive
29 | Oc1ccc(Cc2ccccc2O)cc1 | inactive
30 | Cc1cc(Cc2ccc(N)c(C)c2)ccc1N | inactive
31 | COc1ccccc1OCC(O)CO (stereo not given) | inactive
32 | C=CCOC(=O)c1ccccc1C(=O)OCC=C | inactive
33 | CCCCC(=O)O | inactive
34 | CCCCC/C=C\C/C=C\CCCCCCCC(=O)O | inactive
35 | CCCCCC(N)=O | inactive
36 | CC(C)c1cccc(C(C)C)c1 | inactive
37 | CCCCOCCOCCO | inactive
38 | C/C=C/C(=O)N(CC)c1ccccc1C | inactive
39 | Cc1cc(=O)oc2cc(O)ccc12 | inactive
40 | CCOCCOCCO | inactive
